{
  "source": "the supplement of paper PMC10811239",
  "data": [
    {"tested_on": "LEGO organoid PT (PTEN-/-; TP53-/-)", "assay": "bioluminescence (viable cell) signal fold change after vs before treatment, normalised to DMSO (ratio); higher = more tumour cell growth / less inhibition", "settings": "10 µM; treatment time 6 days", "protocol": "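Luc2-labelled iPSC-derived glioblastoma-like organoids (LEGOs, genotypes PT = PTEN-/-;TP53-/-, PTCC = plus CDKN2A/B-/-, PTN = plus NF1-/-) were treated with 10 uM drug for 6 days (applied every other day) at 37 C. Bioluminescence imaging was done before treatment and 2 days after the last dose. BLI signals were normalised to the DMSO control on the same day and then to the pre-treatment signal (N=3).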", "values": [
      {"smiles": "C[C@@](Cc1ccc(O)c(O)c1)(NN)C(=O)O.O", "note": "[Carbidopa Hydrate]", "bioluminescence": 0.415},
      {"smiles": "CN(C)C(=N)NC(=N)N", "note": "[Metformin]", "bioluminescence": 0.733},
      {"smiles": "C[C@H](C(=O)O)c1cccc(C(=O)c2ccccc2)c1", "note": "[(S)-(+)-Ketoprofen]", "bioluminescence": 0.793},
      {"smiles": "CN(C)CCC=C1c2ccccc2COc2ccccc21.Cl", "note": "[Doxepin hydrochloride]", "bioluminescence": 1.71},
      {"smiles": "N[C@@H](Cc1ccc(O)c(O)c1)C(=O)O", "note": "[Levodopa]", "bioluminescence": 0.963},
      {"smiles": "Cc1cc(C)cc(OCC2CNC(=O)O2)c1", "note": "(stereo not given) [Metaxalone]", "bioluminescence": 1.24},
      {"smiles": "COc1cc2c(Nc3ccc(Br)cc3F)ncnc2cc1OCC1CCN(C)CC1", "note": "[Vandetanib]", "bioluminescence": 1.32},
      {"smiles": "CC(C)NCC(O)COc1ccc(CC(N)=O)cc1", "note": "(stereo not given) [Atenolol]", "bioluminescence": 1.39},
      {"smiles": "NC(=O)N1c2ccccc2C=Cc2ccccc21", "note": "[Carbamazepine]", "bioluminescence": 0.803},
      {"smiles": "Cc1ccnc2c1NC(=O)c1cccnc1N2C1CC1", "note": "[Nevirapine]", "bioluminescence": 2.15},
      {"smiles": "N=C(N)NCCCC[C@@H]1NC(=O)CCSSC[C@@H](C(N)=O)NC(=O)[C@@H]2CCCN2C(=O)[C@H](Cc2c[nH]c3ccccc23)NC(=O)[C@H](CC(=O)O)NC(=O)CNC1=O", "note": "[Eptifibatide]", "bioluminescence": 1.89},
      {"smiles": "CCC(C)n1ncn(-c2ccc(N3CCN(c4ccc(OC[C@H]5CO[C@](Cn6cncn6)(c6ccc(Cl)cc6Cl)O5)cc4)CC3)cc2)c1=O", "note": "(stereo not given in full) [Itraconazole]", "bioluminescence": 1.69},
      {"smiles": "NCC[C@H](O)C(=O)N[C@@H]1C[C@H](N)[C@@H](O[C@H]2O[C@H](CN)[C@@H](O)[C@H](O)[C@H]2O)[C@H](O)[C@H]1O[C@H]1O[C@H](CO)[C@@H](O)[C@H](N)[C@H]1O.O=S(=O)(O)O.O=S(=O)(O)O", "note": "[Amikacin disulfate]", "bioluminescence": 1.24},
      {"smiles": "CCOC(=O)OC(C)OC(=O)[C@@H]1N2C(=O)[C@@H](NC(=O)[C@H](N)c3ccccc3)[C@H]2SC1(C)C.Cl", "note": "(stereo not given in full) [Bacampicillin hydrochloride]", "bioluminescence": 0.788},
      {"smiles": "COc1ccc(CNc2nc(N3CCC[C@H]3CO)ncc2C(=O)NCc2ncccn2)cc1Cl", "note": "[Avanafil]", "bioluminescence": 0.905},
      {"smiles": "Cc1ccc(Nc2nccc(N(C)c3ccc4c(C)n(C)nc4c3)n2)cc1S(N)(=O)=O", "note": "[Pazopanib]", "bioluminescence": 0.948},
      {"smiles": "CSCC[C@@H](N)C(=O)O", "note": "[Methionine]", "bioluminescence": 1.1},
      {"smiles": "CCC(C)(C)C(=O)O[C@H]1C[C@@H](C)C=C2C=C[C@H](C)[C@H](CC[C@@H]3C[C@@H](O)CC(=O)O3)[C@H]21", "note": "[Simvastatin]", "bioluminescence": 1.45},
      {"smiles": "CC(C)Nc1cccnc1N1CCN(C(=O)c2cc3cc(NS(C)(=O)=O)ccc3[nH]2)CC1.CS(=O)(=O)O", "note": "[Delavirdine mesylate]", "bioluminescence": 0.826},
      {"smiles": "CC(=O)OCC[N+](C)(C)C.[Cl-]", "note": "[Acetylcholine chloride]", "bioluminescence": 0.981},
      {"smiles": "CCC1(C)CC(=O)NC1=O", "note": "(stereo not given) [Ethosuximide]", "bioluminescence": 0.871},
      {"smiles": "CCCCS(=O)(=O)N[C@@H](Cc1ccc(OCCCCC2CCNCC2)cc1)C(=O)O", "note": "[Tirofiban]", "bioluminescence": 0.741},
      {"smiles": "CCc1cc2c(cc1N1CCC(N3CCOCC3)CC1)C(C)(C)c1[nH]c3cc(C#N)ccc3c1C2=O.Cl", "note": "[Alectinib hydrochloride]", "bioluminescence": 0.656},
      {"smiles": "Nc1nc(=O)c2c(CCc3ccc(C(=O)N[C@@H](CCC(=O)[O-])C(=O)[O-])cc3)c[nH]c2[nH]1.Nc1nc(=O)c2c(CCc3ccc(C(=O)N[C@@H](CCC(=O)[O-])C(=O)[O-])cc3)c[nH]c2[nH]1.O.O.O.O.O.[Na+].[Na+].[Na+].[Na+]", "note": "[Pemetrexed Disodium Hydrate]", "bioluminescence": 1.33},
      {"smiles": "CN(C)CC(c1ccc(O)cc1)C1(O)CCCCC1.O=C(O)CCC(=O)O", "note": "(stereo not given) [Desvenlafaxine succinate hydrate]", "bioluminescence": 1.67},
      {"smiles": "CCc1c(C)[nH]c2c1C(=O)C(CN1CCOCC1)CC2.Cl", "note": "(stereo not given) [Molindone hydrochloride]", "bioluminescence": 0.607},
      {"smiles": "CN(C)CCc1c[nH]c2ccc(CS(=O)(=O)N3CCCC3)cc12.O=C(O)CC(O)C(=O)O", "note": "[Almotriptan Malate]", "bioluminescence": 1.74},
      {"smiles": "CN1CCN2c3ncccc3Cc3ccccc3C2C1", "note": "(stereo not given) [Mirtazapine]", "bioluminescence": 1.1},
      {"smiles": "Cc1cc2c(s1)Nc1ccccc1N=C2N1CCN(C)CC1", "note": "[Olanzapine]", "bioluminescence": 1.17},
      {"smiles": "O.O.O.O.O.O.O.O=C1CN(/N=C/c2ccc(-c3ccc([N+](=O)[O-])cc3)o2)C(=O)[N-]1.O=C1CN(/N=C/c2ccc(-c3ccc([N+](=O)[O-])cc3)o2)C(=O)[N-]1.[Na+].[Na+]", "note": "[Dantrolene sodium hemiheptahydrate]", "bioluminescence": 0.935},
      {"smiles": "CCC(=O)NCC[C@@H]1CCc2ccc3c(c21)CCO3", "note": "[Ramelteon]", "bioluminescence": 0.961},
      {"smiles": "CC(C)CN(C[C@@H](O)[C@H](Cc1ccccc1)NC(=O)O[C@H]1CCOC1)S(=O)(=O)c1ccc(N)cc1", "note": "[Amprenavir]", "bioluminescence": 0.802},
      {"smiles": "FC(F)(F)C(Cl)Br", "note": "(stereo not given) [Anestan]", "bioluminescence": 1.01},
      {"smiles": "COCCCC/C(=N\\OCCN)c1ccc(C(F)(F)F)cc1.O=C(O)/C=C\\C(=O)O", "note": "[Fluvoxamine maleate]", "bioluminescence": 1.22},
      {"smiles": "COc1ccc(Cl)cc1C(=O)NCCc1ccc(S(=O)(=O)NC(=O)NC2CCCCC2)cc1", "note": "[Glyburide]", "bioluminescence": 2.23},
      {"smiles": "CCC(CC)O[C@@H]1C=C(C(=O)O)C[C@H](N)[C@H]1NC(C)=O", "note": "[Oseltamivir acid]", "bioluminescence": 0.803},
      {"smiles": "CCCC(CCC)C(=O)O.CCCC(CCC)C(=O)[O-].[Na+]", "note": "[Divalproex Sodium]", "bioluminescence": 0.727},
      {"smiles": "N[C@H](C(=O)O)[C@H](O)c1ccc(O)c(O)c1", "note": "[Droxidopa]", "bioluminescence": 1.08},
      {"smiles": "Cc1ccc(Nc2nccc(N(C)c3ccc4c(C)n(C)nc4c3)n2)cc1S(N)(=O)=O.Cl", "note": "[Pazopanib HCl]", "bioluminescence": 0.626},
      {"smiles": "CN(Cc1cnc2nc(N)nc(N)c2n1)c1ccc(C(=O)N[C@@H](CCC(=O)O)C(=O)O)cc1", "note": "[Methotrexate]", "bioluminescence": 1.94}
    ]}
  ]
}
